VP16 counter = inhibits Gal4-VP16 luciferase reporter, ROR gamma counter-screen | Drosophila S2 Gal4-VP16 UAS-luciferase, luminescence, 20 h | Potency, µM (highest dose often 53.6 µM), for the others: top-dose activity, negative = inhibition, actives largely listed as inhibitors | actives 3.5% (n = 310,000) | AID 2546;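 note: Gal4-VP16 expression switched on by copper sulfate through the metallothionein promoter; nearly all actives have a fitted effect of over 50% in size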
RORgamma inh = inhibitors of mouse ROR gamma transcriptional activity. actives 5.4% (n = 310,000). Drosophila S2 Gal4-RORgamma UAS-luciferase reporter, 20 h. P51450. Potency, µM (doses to about 53.6 µM), for the others: at the highest dose activity change, negative = inhibition, most hits filed as inhibitors; note: nearly all actives have a fitted effect of over 60% in size
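Stably transfected Drosophila Schneider cells are the test system, with ROR gamma fused to Gal4 and luciferase under UAS control; luminescence is read after 20 hr of 700 uM copper sulfate induction at ambient temperature.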
TDP1 cell CPT = DT40-hTDP1 cell growth loss with CPT. actives 12% (n = 420,000). chicken DT40 Tdp1-/-;hTDP1 cells + 20 nM CPT, ATP luminescence, 48 h. Potency, µM (series often up to 46.2 µM), without a hit: top-dose activity change, negative = growth inhibition, usual class: inhibitors; note: nearly all actives have a fitted effect of over 55% in size
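Cell growth measured by CellTiter-Glo luminescence after a minimum 48 h, 37 C compound exposure with 20 nM CPT in Tdp1-knockout DT40 cells stably expressing hTDP1, seeded 400/well; qHTS titration format.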
DT40 TDP1 no CPT = qHTS for Inhibitors of human tyrosyl-DNA phosphodiesterase 1 (TDP1): qHTS in cells in absence of CPT; DT40 Tdp1-/- hTDP1 cells, no CPT, ATP luminescence, 48 h; Potency, µM (highest dose often 46.2 µM), for the others: at the highest dose activity change, negative = growth inhibition, most hits filed as inhibitors; AID 686978, 2013; actives 15% (n = 420,000); note: nearly all actives have a fitted effect of over 55% in size
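Chicken DT40 Tdp1-/- cells stably complemented with human TDP1 were seeded at 400 cells/well with DMSO in place of 20 nM camptothecin. After compound pinning, cells grew at least 48 hr at 37 °C; viability read by CellTiter-Glo luminescence.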
TDP1 inh = inhibitors of human tyrosyl-DNA phosphodiesterase TDP1; recombinant TDP1, AlphaScreen DNA substrate cleavage; AID 485290; actives 0.28% (n = 350,000); Potency, µM (series often up to 130 µM), for inactives: top-dose activity change, negative = inhibition, usual class: inhibitors; note: nearly all actives have a fitted effect of over 40% in size
Target sequence (Q9NUW8 whole entry, looked up): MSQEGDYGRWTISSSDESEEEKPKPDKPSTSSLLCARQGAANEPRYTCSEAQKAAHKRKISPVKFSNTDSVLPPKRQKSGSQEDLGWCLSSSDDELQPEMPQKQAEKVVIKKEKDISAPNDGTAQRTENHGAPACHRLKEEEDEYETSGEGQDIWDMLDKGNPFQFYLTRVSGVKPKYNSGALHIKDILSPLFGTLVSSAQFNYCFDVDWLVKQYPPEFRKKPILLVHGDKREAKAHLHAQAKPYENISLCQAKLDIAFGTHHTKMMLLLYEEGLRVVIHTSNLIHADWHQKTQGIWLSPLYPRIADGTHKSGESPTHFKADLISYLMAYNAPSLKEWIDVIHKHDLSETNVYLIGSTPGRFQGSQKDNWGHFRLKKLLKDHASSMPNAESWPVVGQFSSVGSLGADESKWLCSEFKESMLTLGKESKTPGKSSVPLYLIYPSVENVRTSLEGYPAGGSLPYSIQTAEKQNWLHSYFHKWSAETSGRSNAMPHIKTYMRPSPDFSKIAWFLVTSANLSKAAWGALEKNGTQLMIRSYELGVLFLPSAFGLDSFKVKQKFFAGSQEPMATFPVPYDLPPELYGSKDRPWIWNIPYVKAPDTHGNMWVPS
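Here, a 5' biotin and 3' phosphotyrosine-FITC DNA oligonucleotide reports Tdp1 activity: intact substrate bridges AlphaScreen beads, while cleavage leaves a 3' phosphate and drops signal. All incubations at room temperature.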
Active calls of the source: *; ? = inconclusive; . = no result shown; ! = a repeat was not active; [ ] = dose if it differs, or a comment. Rows were chosen to be rich in hits. Some 19% of all compounds tested hit in one or more screens of this group. Calls come from the whole dose curve; as a rule, active = well fitted curve in the direction sought with a large enough effect; inconclusive = small, poorly fitted or top-dose-only effect, or another doubt; inactive = no such curve, though single readings can be large; an effect the other way counts as inactive or inconclusive. % is set by controls: 0 for no effect and ±100 for the full control effect; potency is the fitted concentration of half-maximal effect.

SMILES	VP16 counter	RORgamma inh	TDP1 cell CPT	DT40 TDP1 no CPT	TDP1 inh
Cc1cc(NC(=O)CSc2cn(CCNC(=O)c3ccc(F)cc3)c3ccccc23)no1	1.3%	-12.9%	?	?	5.1%
COc1cc(Nc2nc3c(S(=O)(=O)c4cccc(Cl)c4)nnn3c3ccsc23)cc(OC)c1	.	.	9.2µM*	7.31µM*	-2.6%
CCN(CC)S(=O)(=O)c1ccc(O)c(NS(=O)(=O)c2ccccc2F)c1	-29.3%	10µM*	?	-26.6%	3.0%
COc1ccc(C(=O)CC(=O)C(=O)Nc2ccc(OC)c(Cl)c2)cc1	9.4%	-6.6%	-22.1%	?	.
CCc1nn2c(=O)cc(COc3ccc(/C=C4\C(=N)N5N=C(CC(C)C)SC5=NC4=O)cc3)nc2s1	6.0%	44.7%	-0.3%	-2.6%	.
COc1ccc(Nc2nc(N)c(C(=O)c3ccc(F)cc3)s2)cc1	3.9%	-1.5%	0.731µM*	0.581µM*	.
COc1cccc(C(=O)NC2CC3CCCC(C2)N3CC(=O)Nc2ccccc2)c1 (stereo not given)	-3.4%	36.7%	-25.6%	?	.
Cc1nc(C)c(CC(=O)N2CCc3c([nH]c4ccccc34)C2c2ccccn2)s1 (stereo not given)	-7.2%	2.4%	-7.4%	?	.
COc1cccc(C(=O)N/N=C(\C)CC(=O)Nc2ccc(N(C)C)cc2)c1	0.5%	-30.4%	-0.4%	-2.3%	7.8%
CC(C)[C@H](NC(=O)[C@H](Cc1ccccc1)n1c(=O)[nH]c2ccccc2c1=O)C(=O)N1CCC[C@H]1C(=O)O	-1.2%	-15.0%	-2.5%	15.3%	.
CC(=O)C1=C(O)CC(c2ccccc2)CC1=NCCc1ccccc1 (stereo not given)	7.3%	26.6%	?	?	4.6%
CC(=O)[C@H]1CC[C@H]2[C@@H]3C=CC4=CC(=O)CC[C@@]4(C)[C@@H]3CC[C@]12C	.	.	14.6µM*!	13µM*	.
COC(=O)c1cccc(COC(=O)c2ccccc2NC(=O)c2ccco2)c1	-12.9%	23.3%	2.6%	-20.5%	-2.3%
Cc1ccc(C)c(N2CCN(C(=O)c3ccc(NS(=O)(=O)c4c(C)noc4C)cc3)CC2)c1	-7.1%	?	?	?	4.0%
Cc1cccc(N2CCN(C(=O)C3CCN(S(=O)(=O)c4ccc5c(c4)oc(=O)n5C)CC3)CC2)c1C	.	.	4.61µM*	3.66µM*	-3.8%
COc1ccc(OC)c(NC(=O)CSc2nnc3ccc4ccccc4n23)c1	.	.	?	20.6µM*	7.8%
CS(=O)(=O)N(CC(=O)NCCSCc1ccccc1Cl)c1ccccc1F	2.2%	23.8%	?	?	.
O=c1cc2nc(-c3ccccc3)nc(SCc3cccc(Br)c3)n2[nH]1	.	.	?	9.2µM*	2.6%
CCOC(=O)C1=C[C@@H](C(C)(C)C)N(S(=O)(=O)c2ccc(C)cc2)[C@H]1c1ccc(F)cc1	.	.	18.4µM*	23.1µM*	.
O=C(CNc1cc(S(=O)(=O)N2CCOCC2)ccc1N1CCCC1)Nc1ccc(Cl)cc1F	.	.	?	13µM*	.
CCN1CCSc2ccc(C(=O)NCc3ccc(F)cc3)cc21	.	.	.	.	9.0%
COc1cccc(CNC(=O)Cn2ncc3c4ccccc4n(Cc4ccccc4)c3c2=O)c1	.	.	-17.1%	-28.1%	5.1%
Cc1nnc(N/N=C/c2cc(C)n(-c3ccc(F)cc3)c2C)n1N	?	11.2µM*	13µM*	16.4µM*	2.7%
C/C(=N\N=C(/N)SC1CC(=O)N(c2ccc(Cl)cc2)C1=O)c1cccs1 (stereo not given)	?	12.6µM*	-24.7%	-17.9%	7.2%
Cc1cccc(C2c3[nH]c4ccccc4c3CCN2C(=O)c2ccc(=O)[nH]c2)n1 (stereo not given)	-10.7%	-24.5%	5.6%	-21.8%	7.2%
SMILES	VP16 counter	RORgamma inh	TDP1 cell CPT	DT40 TDP1 no CPT	TDP1 inh
CC(C)c1ccc(CNC(=O)C(=O)Nc2nccs2)cc1	21.1%[10 µM]	-36.1%	-6.5%	-0.2%	2.6%
COc1ccc(C(=O)NC(CC(=O)O)c2cc([N+](=O)[O-])ccc2Cl)cc1 (stereo not given)	-7.1%	5.1%	0.1%	-9.6%	4.6%
O=C(CCCn1c(=O)c2ccccc2n(CC(=O)Nc2ccc(F)cc2F)c1=O)NCc1ccccc1Cl	.	.	16.4µM*	?	5.0%
CC(C)CCn1c(NCCc2ccccc2)nc2c1c(=O)n(C)c(=O)n2C	?	5.5%	13µM*	20.6µM*	.
CCOC(=O)c1cnc2ccc(C(=O)OC)cc2c1NCCc1ccc(OC)c(OC)c1	-26.5%	-15.2%	?	18.4µM*	-2.7%
Cc1nnc(N/N=C/c2ccc(-c3ccccc3F)o2)n1N	?	7.94µM*	?	-6.6%	8.1%
Cc1cccc(OCC(=O)N(Cc2ccc(N(C)C)cc2)Cc2ccco2)c1C	.	.	?	7.31µM*	14.7%
O=C1c2ccc3c4c(ccc(c24)C(=O)N1CCCCO)C(=O)N(CCCCO)C3=O	1.8%[10 µM]	8.91µM*	2.06µM*	2.59µM*	5.3%
COc1cccc(C(=O)N(C)CC(=O)Nc2cccc3ccccc23)c1	.	.	-13.2%	1.5%	0.0%
COc1ccc(C2C3C(=O)N(Cc4ccccc4)C(=O)C3ON2c2ccccc2)c(OC)c1OC (stereo not given)	-11.2%	18.5%	?	20.6µM*	5.1%
Cc1cc(C)c2cc(C#N)c(N3CCCN(C(=S)NCCCN(C)C)CC3)nc2c1	-1.1%	0.2%	?	23.1µM*	.
C/C(CCC(C)C)=N\NS(=O)(=O)c1ccc(C)c([N+](=O)[O-])c1	0.9%	-22.4%	-4.8%	20.3%	3.6%
COc1cccc(/C=N\n2c(C)nnc2C)c1OC	-7.7%	-33.7%	-9.6%	-9.3%	-1.0%
O=C(O)c1ccccc1Nc1ccccc1C(=O)O	-1.9%	6.8%	-7.2%	-8.1%	7.9%
O=C(CSc1ncn(-c2ccccc2)n1)Nc1nc2c(s1)CCCC2	-6.4%	-26.3%	?	?	-4.4%
O=C(CP(=O)(c1ccccc1)c1ccccc1)Nc1nc2ccc(Cl)cc2s1	3.3%	6.3%	?	?	6.5%
N#C[C@@H]1N(Cc2ccccc2)C(=O)[C@H]2CC3C=CC21O3 (stereo not given in full)	.	.	?	?	0.2%
CN1C(=S)SC(C)(NO)C1(C)C (stereo not given)	?	15.8µM*	7.5%	0.0%	.
O=C(CSc1ncnc2nc[nH]c12)c1ccc(Cl)cc1	-2.5%	26.2%	?	?	.
